Source: PubChem
The list is not random: actives were taken first. Their share in the collection is about 10%.
G9a inh: blocks human histone lysine methyltransferase G9a. Q96KQ7. G9a H3K9 monomethylation, AlphaScreen, 2 h. Potency, µM (series often up to 102 µM), actives largely listed as inhibitors. 350,000 compounds, 8.8% hits. AID 504332; further: nearly all actives have a fitted effect of over 75% in size
Target sequence (Q96KQ7 913-1193 limits assumed): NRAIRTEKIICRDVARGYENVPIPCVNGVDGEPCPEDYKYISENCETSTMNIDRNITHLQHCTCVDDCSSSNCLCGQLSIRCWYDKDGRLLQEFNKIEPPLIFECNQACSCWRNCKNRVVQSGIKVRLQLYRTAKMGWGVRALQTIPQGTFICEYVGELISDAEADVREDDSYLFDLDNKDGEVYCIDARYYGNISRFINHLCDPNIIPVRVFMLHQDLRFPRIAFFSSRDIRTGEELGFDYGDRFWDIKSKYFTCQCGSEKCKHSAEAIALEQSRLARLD
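Methyltransferase reactions run at room temperature for 2 h (20 nM enzyme, 500 nM biotin-H3K9 peptide, 20 uM SAM) after a 15 min compound preincubation; product detected by AlphaScreen beads and anti-H3K9me1 antibody.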
BAZ2B inh: inhibitors of human BAZ2B bromodomain; 360,000 compounds, 4.4% hits; Potency, µM (top dose mostly 114 µM), most hits filed as inhibitors; AlphaScreen BAZ2B-H3K14Ac peptide displacement; further: nearly all actives have a fitted effect of over 60% in size
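Multi-concentration screen (max 110 uM) measuring displacement of acetylated histone H3 peptide from BAZ2B by AlphaScreen, using 50 nM protein, 50 nM peptide and 10 ug/mL streptavidin donor plus Ni-chelate acceptor beads.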
Six1-Eya2 blk: inhibitors of human Six1/Eya2 interaction. AID 651725. AlphaScreen GST-Six1/His-Eya2 binding, biochemical; active compounds read low. activity change, % (test concentration not listed). 360,000 compounds, 0.56% hits. Q15475+O00167; in the data active means activity change below about -65%; inconclusive means mostly about -30% to -63%
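GST-Six1 + His-Eya2 (5X stock: 250/500 nM); Tris pH 8.0, 300 mM NaCl, 0.05% BSA, 0.02% Tween 20; GSH donor/Ni acceptor beads; 1 h 37 °C dark; AlphaScreen readout.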
JMJD2A Tudor: JMJD2A Tudor domain (human) inhibition; O75164; AlphaScreen JMJD2A-Tudor / H3K4me3 peptide binding; Potency, µM (highest dose often 114 µM), actives largely listed as inhibitors; 390,000 compounds, 4.4% hits; further: nearly all actives have a fitted effect of over 50% in size
CtBP-E1A blk: blocks the CtBP interaction with E1A; activity change, % (no concentration beside the values); AlphaScreen GST-E1A/His-CtBP binding, 1536-well; active compounds read low; 340,000 compounds, 0.49% hits; AID 651724; in the data active means activity change below about -65%; inconclusive means mostly about -30% to -63%
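Protein mix (5X: 125 nM each GST-E1A, His-CtBP) was incubated with pinned compound 2 h at 37 deg C in dark, in 50 mM Tris pH 8.0 buffer with 300 mM NaCl. Glutathione donor and nickel acceptor beads followed; AlphaScreen signal read after 1 h.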
HP1b binding inh: inhibitors of HP1-beta chromodomain binding to methylated histone tails | 390,000 compounds, 0.56% hits | P83916 | Potency, µM (doses to about 114 µM), actives largely listed as inhibitors | AlphaScreen HP1-beta / biotin-H3K9me3 peptide binding; further: nearly all actives have a fitted effect of over 70% in size
Target sequence (P83916 whole entry, looked up): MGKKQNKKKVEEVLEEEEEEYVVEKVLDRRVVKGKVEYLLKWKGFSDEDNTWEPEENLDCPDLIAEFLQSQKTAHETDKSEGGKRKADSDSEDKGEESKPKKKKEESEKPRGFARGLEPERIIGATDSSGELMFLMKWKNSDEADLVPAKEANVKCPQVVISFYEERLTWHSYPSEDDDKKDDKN
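HP1-beta protein (50 nM final) preincubated 30 min at room temperature with biotinylated H3(1-18)K9me3 peptide (50 nM) in PBS pH 7.4, 0.01% Tween-20, then compound added for 30 min. AlphaScreen streptavidin donor/nickel chelate acceptor beads (10 ug/mL final), 30 min dark, luminescence read.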
Each line names hits and unclear results; the compound was inactive in the other large screens; ! = not active in a repeat. Unless noted, the call rests on the fitted dose curve; in most records, active means well fitted inhibition curve with a large enough effect; inconclusive means small, poorly fitted or top-dose-only effect; inactive means no such curve, though single readings can be large or run the other way.

CCC(CO)Oc1cc(NCc2ccc(C(F)(F)F)cc2)c2ncn(C(C)C)c2c1 (stereo not drawn)	JMJD2A Tudor inconclusive (no result: G9a inh, BAZ2B inh)
C/C(=N\NC(=O)c1cccc(N/N=C(\C)c2ccco2)c1)c1ccco1	G9a inh 35µM, JMJD2A Tudor inconclusive (no result: CtBP-E1A blk)
COC(=O)CSc1nnc2n(-c3ccc(OC)cc3)c(=O)c3c4c(sc3n12)CCCCC4	none
CCC(=O)Nc1c2c(nn1-c1ccccc1)CSC2	none (no result: CtBP-E1A blk)
CNC1=C(N(C(C)=O)c2ccc(Br)cc2)C(=O)c2ccccc2C1=O	G9a inh inconclusive, BAZ2B inh inconclusive
COc1cc(S(=O)(=O)N2CCOCC2)ccc1NC(=O)CSc1nnc(N)s1	G9a inh 44.7µM
CC(Sc1nnc(-c2ccccc2F)n1C1CC1)C(=O)NC(N)=O (stereo not drawn)	none
O=[N+]([O-])c1ccc(N2CCN(Cc3ccccc3)CC2)s1	BAZ2B inh inconclusive
CN(C)c1ccc(CNCC2CCCO2)cc1 (stereo not drawn)	G9a inh inconclusive
NC(=O)c1ccccc1NC(=O)C1CCCO1 (stereo not drawn)	none
C=CCn1c(-c2c(C)nc3cc(C)ccn23)n[nH]c1=S	G9a inh 10µM, JMJD2A Tudor 10µM
Cc1nnc(N2C(=O)C(O)=C(C(=O)c3ccco3)C2c2ccc(F)cc2)s1 (stereo not drawn)	G9a inh inconclusive, JMJD2A Tudor 56.2µM
Cc1nnc(SCC(=O)Nc2ccc3c(c2)OCCO3)s1	none
COc1ccc(CNc2oc(-c3ccc(COc4ccc(Cl)cc4)o3)nc2C#N)cc1	BAZ2B inh inconclusive (no result: Six1-Eya2 blk, CtBP-E1A blk)
CNCCCOc1ccc2c(c1)CCC2	G9a inh 50.1µM, BAZ2B inh 50.1µM, JMJD2A Tudor 22.4µM
CC(N)=NCCCC[C@@H](N)C(=O)O	G9a inh 10µM! (no result: BAZ2B inh, Six1-Eya2 blk, JMJD2A Tudor, CtBP-E1A blk, HP1b binding inh)
Cc1cc2c(s1)c1cnn(Cc3cccc(C(F)(F)F)c3)c(=O)c1n2C	none (no result: G9a inh, BAZ2B inh, Six1-Eya2 blk, CtBP-E1A blk, HP1b binding inh)
COc1ccc(O)c(CN2CCN(C/C=C/c3ccccc3)CC2)c1	G9a inh inconclusive, BAZ2B inh inconclusive, JMJD2A Tudor 56.2µM
Cn1cc(P(=O)(N2CCOCC2)N2CCOCC2)cc1P(=S)(N1CCOCC1)N1CCOCC1	G9a inh 40µM
COc1ccc2c(c1)C=C(C(=O)OCc1cccnc1)CO2	JMJD2A Tudor 35µM
COC(=O)c1c(NC(=O)CN2C(=O)C(=O)N(C(C)C)C2=O)sc(C)c1C	none
COC(=O)CCNC(=O)Cc1c(C)n(C(=O)c2ccc(Cl)cc2)c2ccc(OC)cc12	G9a inh 50µM
CCOc1ccc(C2C(C(N)=O)=C(C)Nc3nc(-c4ccc(OC)cc4)nn32)cc1 (stereo not drawn)	none (no result: Six1-Eya2 blk, CtBP-E1A blk)
C=CCNc1nc(C(=O)OCC(=O)Nc2cc(S(C)(=O)=O)ccc2Cl)cs1	G9a inh 45µM
Cc1ccc(-c2nn(-c3ccccc3)cc2C(=O)O)o1	G9a inh 4.5µM, BAZ2B inh inconclusive (no result: Six1-Eya2 blk, JMJD2A Tudor, CtBP-E1A blk, HP1b binding inh)
COc1ccc(CN2CCNC(=O)C2CC(=O)NCCc2nc(C)c(C)s2)cc1C (stereo not drawn)	G9a inh 44.7µM, JMJD2A Tudor inconclusive
CNC(=O)[C@H](Cc1c[nH]c2ccccc12)NC(=O)[C@@H](CC(=O)NO)CC(C)C	none (no result: BAZ2B inh, Six1-Eya2 blk, JMJD2A Tudor, CtBP-E1A blk, HP1b binding inh)
Cc1ccc(Cl)cc1NC(=O)Cn1c(=O)cc(C)c2c(C)nn(C)c21	JMJD2A Tudor inconclusive (no result: Six1-Eya2 blk, CtBP-E1A blk)
COc1ccc(/C=N\NC(=O)c2ccc(F)cc2)cc1COc1ccccc1C(N)=O	G9a inh 35µM
CC(C)(C)OC(=O)N/N=C/c1cccn1-c1ccc([N+](=O)[O-])cc1	G9a inh 8.9µM, BAZ2B inh inconclusive, JMJD2A Tudor inconclusive, CtBP-E1A blk inconclusive, HP1b binding inh inconclusive
Cc1cc(C)cc(C(=O)NC(CC(N)=O)c2ccc(NCCN3CCOCC3)c([N+](=O)[O-])c2)c1 (stereo not drawn)	G9a inh inconclusive
O=C(NC(=S)NNC(=O)c1ccco1)c1ccc(F)cc1	G9a inh 12.6µM (no result: CtBP-E1A blk)
